Screens: PubChem, National Center for Advancing Translational Sciences (NCATS)
ELG1 repair inh – inhibitors of ELG1-dependent DNA repair in HEK293T cells; HEK293T ELG1-luciferase reporter, luminescence, 16 h; DNA damage induced by 5-fluorouridine; AID 504467; hit rate 2.3% among 330,000; Potency, µM (top dose mostly 46.1 µM), for the others: at the highest dose activity change, negative = inhibition, actives largely listed as inhibitors; note: potency is the fitted concentration of half-maximal effect; nearly all actives have a fitted effect of over 55% in size
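DMSO vehicle served as the neutral condition. Each well held 2,000 cells given 5-fluorouridine plus compound; after 16 hr at 37 °C/5% CO2, ONE-Glo was added and luciferase measured 30 min later.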
HT1080-NT tox – kills 2HG-producing HT-1080-NT fibrosarcoma cells. HT-1080-NT fibrosarcoma viability, CellTiter-Glo ATP luminescence, 48 h. Potency, µM (doses to about 46.1 µM), for inactives: at the top dose activity, negative = less viability, hits mostly cytotoxic. hit rate 1.6% among 360,000. AID 686970;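 note: NT is the 2HG producing partner of a matched IDH1 knockdown line; potency is the fitted concentration of half-maximal effect; 0% = DMSO-treated cells and -100% = media-only wells without cells; nearly all actives have a fitted effect of over 55% in size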
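Compounds were tested in concentration-response format on HT-1080-NT cells for 48 hours at 37 degrees C. Cell viability came from CellTiter-Glo luminescence; curves were classified by r2, response magnitude and activity.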
IL1B secr inh – blocks inflammasome-driven IL-1 beta release. THP-1 LPS/ATP IL-1B secretion, AlphaLISA, 16 h; active compounds read low. activity change, % at 57.5 µM. hit rate 4.7% among 360,000; in the data active = activity change below about -50%; inconclusive = mostly about -30% to -49%
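Secreted IL-1B measured by AlphaLISA bead assay after 16 h compound exposure of THP-1 cells; compounds (final up to 57.5 uM) added 1 h before LPS (250 ng/mL) and ATP (1.25 mM) stimulation; lower signal means less secretion.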
TDP1 cell noCPT – qHTS for Inhibitors of human tyrosyl-DNA phosphodiesterase 1 (TDP1): qHTS in cells in absence of CPT. hit rate 15% among 420,000. Potency, µM (doses to about 46.2 µM), inactives show top-dose activity change, negative = growth inhibition, usual class: inhibitors. DT40 Tdp1-/- hTDP1 cells, no CPT, ATP luminescence, 48 h; note: potency is the fitted concentration of half-maximal effect; nearly all actives have a fitted effect of over 55% in size
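Compound effects on proliferation are scored in DT40 Tdp1-/-;hTDP1 cells in the absence of CPT. ATP levels (CellTiter-Glo luminescence) are recorded after a ≥48 hr, 37 °C incubation.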
HT1080 IDH1KD tx – HT-1080 IDH1 knockdown cell toxicity (counter line); HT-1080 IDH1 knockdown viability, ATP luminescence, 48 h; AID 686971; Potency, µM (doses to about 46.1 µM), without a hit: top-dose activity, negative = toxicity, most hits filed as cytotoxic; hit rate 2% among 360,000;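 note: potency is the fitted concentration of half-maximal effect; 0% = DMSO wells and -100% = cell-free medium wells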
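CellTiter-Glo luminescence after 48 h compound exposure at 37 degrees C of IDH1-knockdown HT-1080 cells in 5% FBS RPMI. %Activity scaled between DMSO wells and cell-free media wells, with curves fitted and assigned curve classes.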
DT40 TDP1 CPT – growth inhibition of DT40 Tdp1-/-;hTDP1 cells with camptothecin (screen for TDP1 inhibitors) | chicken DT40 Tdp1-/-;hTDP1 cells + 20 nM CPT, ATP luminescence, 48 h | Potency, µM (highest dose often 46.2 µM), without a hit: at the top dose activity change, negative = growth inhibition, usual class: inhibitors | hit rate 12% among 420,000 | AID 686979; note: potency is the fitted concentration of half-maximal effect; nearly all actives have a fitted effect of over 55% in size
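Cell growth measured by CellTiter-Glo luminescence after a minimum 48 h, 37 C compound exposure with 20 nM CPT in Tdp1-knockout DT40 cells stably expressing hTDP1, seeded 400/well; qHTS titration format.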
ELG1 FLuc counter – luciferase inhibition in cell-free luciferin readout for ELG1 hits; shares compounds with ELG1 repair inh; cell-free firefly luciferase luminescence counter-screen, ViewLux; Potency, µM (top dose mostly 46.1 µM), for inactives: top-dose activity change, negative = inhibition, hits mostly inhibitors; hit rate 3% among 350; AID 624247; note: potency is the fitted concentration of half-maximal effect
ELG1 Luc conf – confirmation of human ELG1-dependent DNA repair inhibitors | shares compounds with ELG1 repair inh | HEK293T ELG1-luciferase levels, luminescence; cells co-treated with 5-fluorouridine | Potency, µM (doses to about 46.1 µM), for inactives: at the top dose activity change, negative = inhibition, hits mostly inhibitors | hit rate 68% among 670 | AID 624248; note: potency is the fitted concentration of half-maximal effect; nearly all actives have a fitted effect of over 55% in size
ELG1-Luc MMS – confirmation of human ELG1 repair inhibitors, MMS stimulated; Potency, µM (doses to about 46.1 µM), for inactives: at the highest dose activity change, negative = inhibition, actives largely listed as inhibitors; hit rate 53% among 670; shares compounds with ELG1 repair inh; HEK293T luciferase-tagged ELG1 level, MMS stimulated; note: potency is the fitted concentration of half-maximal effect; nearly all actives have a fitted effect of over 60% in size
ELG1 5FU viab – confirmation of ELG1 repair inhibitors: viability with 5FU. cell viability with 5-FU, ELG1-dependent repair. shares compounds with ELG1 repair inh. 670 tested, under 10 active. Potency, µM (top dose mostly 46.1 µM), for inactives: at the top dose activity change, negative = viability loss, usual class: cytotoxic;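 note: ELG1-luc HEK293T cells cotreated with 5-fluorouridine at 10 µM final; potency is the fitted concentration of half-maximal effect; viability measured 16 h after compound addition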
ELG1 MMS viab – confirmation of ELG1 repair inhibitors: viability with MMS; shares compounds with ELG1 repair inh; Cell viability with MMS, ELG1-dependent DNA repair; Potency, µM (top dose mostly 46.1 µM), without a hit: top-dose activity change, negative = viability loss, usual class: cytotoxic; hit rate 33% among 670;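 note: ELG1-luc HEK293T cells co-treated with 10 µM MMS; potency is the fitted concentration of half-maximal effect; viability read 16 h after compound addition; nearly all actives have a fitted effect of over 60% in size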
Cell viab unstim – counter-screen for ELG1 repair inhibitors: unstimulated cell viability | cell viability counter-screen, unstimulated, luminescence | AID 624252 | shares compounds with ELG1 repair inh | Potency, µM (top dose mostly 45.9 µM), for the others: at the highest dose activity change, negative = loss of viability, hits mostly cytotoxic | hit rate 8% among 900;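 note: potency is the fitted concentration of half-maximal effect; compound exposure lasted 16 hours before reading; nearly all actives have a fitted effect of over 55% in size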
FLuc enzyme – inhibits purified firefly luciferase, counter-screen for ELG1 hits. shares compounds with ELG1 repair inh. purified firefly luciferase, luminescence counter-screen. Potency, µM (series often up to 57.5 µM), without a hit: at the highest dose activity, negative = inhibition, hits mostly inhibitors. hit rate 10% among 350. AID 624253; note: potency is the fitted concentration of half-maximal effect
* marks the source's active call; other numbers are inactive results; ? = inconclusive; · = no result given. The list is not random: actives were taken first. Their share in the collection is about 19%. Unless noted, calls come from the whole dose curve; as a rule, active = well fitted curve in the direction sought with a large enough effect; inconclusive = small, poorly fitted or top-dose-only effect, or another doubt; inactive = no such curve, though single readings can be large; an effect the other way counts as inactive or inconclusive. Unless noted, % is set by controls: 0 for no effect and ±100 for the full control effect.

SMILES | ELG1 repair inh | HT1080-NT tox | IL1B secr inh | TDP1 cell noCPT | HT1080 IDH1KD tx | DT40 TDP1 CPT | ELG1 Luc conf | ELG1-Luc MMS | ELG1 5FU viab | ELG1 MMS viab | Cell viab unstim | others
CC1=C(C(=O)OCc2ccc3c(c2)OCO3)C(c2ccc(Cl)cc2)NC(=O)N1 (stereo not drawn) | 0.231µM* | 2.51µM* | -18.9 | 2.91µM* | 2.24µM* | 2.31µM* | 0.199µM* | 0.889µM* | 10.6% | ? | ? | ELG1 FLuc counter=?;FLuc enzyme=2.9%
COc1ccc(-c2oc(=O)c3cc(OC)c(OC)cc3c2/C=C/c2cccc([N+](=O)[O-])c2)cc1 | 1.64µM* | 1.8% | 57.8 | 9.2µM* | -1.6% | 8.2µM* | ? | 21.8% | 0.5% | ? | -10.6%
CC(/C=N/NC(=O)c1ccc(Br)cc1)=C\c1ccccc1 | ? | -25.5% | -3.3 | -16.6% | -26.9% | -9.5% | · | · | · | · | ·
Cc1ccc2nc(C3CCCCC3)c(Cc3cccc(F)c3)n2c1 | · | ? | -5.6 | ? | ? | ? | · | · | · | · | ·
COc1ccccc1/C=C/c1nc2ccccc2s1 | · | · | · | ? | · | ? | · | · | · | · | -1.5%
CCCNc1nc2c(c(=O)n(C)c(=O)n2C)n1Cc1cccc(C)c1 | 1.3µM* | ? | 14.0 | 5.8µM* | -8.2% | 7.31µM* | ? | 6.28µM* | 3.5% | 7.91µM* | -18.3%
CC1/C=C/C=C/C=C/C=C/C=C/C=C/C=C/C(OC2OC(C)C(O)C(N)C2O)CC2O[C@@](O)(CC(O)CC(O)C(O)CCC(O)CC(O)CC(=O)OC(C)[C@H](C)C1O)CC(O)C2C(=O)O (stereo partly drawn) | · | · | · | 0.2% | · | -0.6% | · | · | · | · | ·
CN(C)c1ccc(C(=S)NC2CCCCC2)cc1 | ? | -3.3% | -11.7 | ? | 1.2% | ? | · | · | · | · | ·
COC(=O)c1cc(NCc2ccc3c(c2)OCO3)ccc1N1CCOCC1 | -24.8% | 0.8% | -17.7 | -21.5% | 2.3% | -11.1% | · | · | · | · | ·
COc1ccccc1OCCNC(=O)CCC(=O)N1CCOCC1 | -4.4% | 2.4% | 12.1 | 1.0% | 0.4% | 0.6% | · | · | · | · | ·
O=C(/C=C/c1ccc(S(=O)(=O)N2CCOCC2)cc1)N1CCN(c2ccc(F)cc2)CC1 | 2.31µM* | -0.4% | -2.4 | 3.66µM* | -7.8% | 7.31µM* | -27.9% | 7.06µM* | -4.7% | ? | ? | ELG1 FLuc counter=-0.2%;FLuc enzyme=-15.2%
Cc1cccn2c(CNCC3(c4ccccc4)CCCC3)c(C(=O)N3CCOCC3)nc12 | 2.91µM* | -23.1% | -5.5 | 10.3µM* | -25.0% | 13µM* | ? | 12.5µM* | -8.7% | 25µM* | ?
COCCCN(C(=O)Cc1ccc(S(=O)(=O)N2CCOCC2)s1)c1c(N)n(Cc2ccccc2)c(=O)[nH]c1=O | · | -1.7% | -2.2 | 17.9% | 4.7% | -5.0% | · | · | · | · | ·
N#Cc1cc2cc3c(cc2nc1SCC(=O)N1CCOCC1)OCO3 | ? | 7.2% | -7.5 | -22.7% | 17.6% | 1.5% | · | · | · | · | 0.1% | ELG1 FLuc counter=49.2%;FLuc enzyme=-10.1%
C(=C\c1c[nH]c2ccccc12)/c1ccc2ccccc2n1 | · | · | · | ? | · | ? | · | · | · | · | ? | ELG1 FLuc counter=-38.7%;FLuc enzyme=0.116µM*
CC(=O)OCC1=C[C@H]2[C@@H]3C(C)(C)[C@]3(OC(C)=O)C[C@@H](C)[C@]2(O)[C@@H]2C=C(C)C(=O)[C@@]2(O)C1 | · | · | · | · | · | · | · | · | · | · | ?
Cc1ccccc1C(=O)Nc1cccc(OCc2cc(=O)n3c(C)csc3n2)c1 | · | · | · | -13.1% | · | -1.9% | · | · | · | · | ·
CN1/C(=C\C(=O)C[n+]2ccc3ccccc3c2)C(C)(C)c2ccccc21 | 1.16µM* | ? | -52.9* | 0.291µM* | ? | 0.651µM* | ? | 1.99µM* | -6.2% | 2.81µM* | ?
COC1=C2C[C@@H](C)C[C@H](OC)[C@H](O)[C@@H](C)/C=C(\C)[C@H](OC(N)=O)[C@@H](OC)/C=C\C=C(/C)C(=O)NC(=CC1=O)C2=O | · | · | · | · | · | · | 1.41µM* | 1.99µM* | ? | 14.1µM* | ?
CCOC(=O)c1sc(N(Cc2ccccc2)C(=O)COC(=O)c2ccc(O)cc2)nc1C | 1.3µM* | -18.8% | ? | 5.8µM* | -21.1% | 9.2µM* | 1.99µM* | 0.705µM* | -14.7% | 0.791µM* | ?
CCn1c(SCC(=O)Nc2ccccc2)nc2ccccc2c1=O | -8.9% | -14.3% | -12.1 | ? | -15.0% | -11.7% | · | · | · | · | ·
COc1cc(/C=N/NC(=O)Nc2cccc3nsnc23)cc(OC)c1OC | 2.31µM* | 9.6% | -13.1 | ? | 16.3% | ? | 1.58µM* | ? | ? | -9.9% | ?
